Data taken from the supplement of paper PMC11732987, “Enantioselective OTUD7B fragment discovery through chemoproteomics screening and high-throughput optimisation” (Communications Chemistry, 2025).
Values without a mark were called inactive.

Legend:
Assay in all cases: log2 ratio of Biotin-Ahx-Ub-VS probe labelling (fragment/DMSO); higher = less target engagement (more negative = stronger competition), active = hit call of the paper (q ≤ 0.05, log2 ratio ≤ -1)
Conditions in all cases: compound concentration: 200 uM; treatment time: 3 h
OTUD6B = molecular target: T1, OTUD6B (UniProt Q8N6M0)
T1 sequence (whole entry): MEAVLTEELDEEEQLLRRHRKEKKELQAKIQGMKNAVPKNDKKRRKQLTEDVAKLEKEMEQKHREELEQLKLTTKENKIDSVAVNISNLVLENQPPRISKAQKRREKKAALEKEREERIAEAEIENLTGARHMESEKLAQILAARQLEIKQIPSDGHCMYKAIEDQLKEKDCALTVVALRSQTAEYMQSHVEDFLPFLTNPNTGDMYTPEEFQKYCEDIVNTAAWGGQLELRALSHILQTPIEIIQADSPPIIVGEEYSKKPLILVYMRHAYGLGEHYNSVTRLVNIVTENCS
Summary of the method: (§1)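 HEK293T lysate (495 µg per sample, in Tris/CHAPS/IGEPAL buffer with protease inhibitors) was exposed in triplicate for 3 h to fragment at 200 µM or to vehicle, then to Biotin-Ahx-Ub-VS at 0.5 µM final for 1 h. Labelled DUBs were enriched on NeutrAvidin, digested with LysC and trypsin, and analysed by diaPASEF LC-MS/MS. Spectronaut label-free quantities were normalised to the global median, and values are average log2 ratios of fragment over vehicle from an unpaired t-test. Only proteins with ≥2 unique peptides were used.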

OTUD7B = molecular target: T2, OTUD7B (UniProt Q6GQQ9)
T2 sequence (whole entry): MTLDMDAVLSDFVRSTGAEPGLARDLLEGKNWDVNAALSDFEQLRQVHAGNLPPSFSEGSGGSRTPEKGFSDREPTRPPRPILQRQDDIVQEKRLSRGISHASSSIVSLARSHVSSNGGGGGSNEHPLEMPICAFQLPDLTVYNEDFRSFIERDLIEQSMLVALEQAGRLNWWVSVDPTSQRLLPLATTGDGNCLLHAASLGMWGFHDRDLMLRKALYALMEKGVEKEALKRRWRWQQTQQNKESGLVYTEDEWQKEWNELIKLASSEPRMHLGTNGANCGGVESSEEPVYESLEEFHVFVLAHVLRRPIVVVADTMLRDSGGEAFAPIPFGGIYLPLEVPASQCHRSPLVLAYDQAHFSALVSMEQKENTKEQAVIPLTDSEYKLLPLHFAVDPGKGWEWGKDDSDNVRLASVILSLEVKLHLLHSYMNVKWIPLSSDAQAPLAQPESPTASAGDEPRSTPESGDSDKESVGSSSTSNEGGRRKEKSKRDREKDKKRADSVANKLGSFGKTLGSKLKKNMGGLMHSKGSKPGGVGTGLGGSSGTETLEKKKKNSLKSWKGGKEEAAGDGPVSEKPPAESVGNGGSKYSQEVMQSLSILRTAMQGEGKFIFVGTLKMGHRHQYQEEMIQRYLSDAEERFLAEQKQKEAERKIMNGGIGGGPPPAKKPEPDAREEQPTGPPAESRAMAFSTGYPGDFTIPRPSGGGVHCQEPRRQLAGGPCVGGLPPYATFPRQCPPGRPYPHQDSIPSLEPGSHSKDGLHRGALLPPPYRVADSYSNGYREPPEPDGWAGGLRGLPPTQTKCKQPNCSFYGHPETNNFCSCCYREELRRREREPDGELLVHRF
Summary of the method: as §1

PRPF8 = PRPF8 (UniProt Q6P2Q9)
Summary of the method: as §1

PSMD7 = molecular target: T3, PSMD7 (UniProt P51665)
T3 sequence (whole entry): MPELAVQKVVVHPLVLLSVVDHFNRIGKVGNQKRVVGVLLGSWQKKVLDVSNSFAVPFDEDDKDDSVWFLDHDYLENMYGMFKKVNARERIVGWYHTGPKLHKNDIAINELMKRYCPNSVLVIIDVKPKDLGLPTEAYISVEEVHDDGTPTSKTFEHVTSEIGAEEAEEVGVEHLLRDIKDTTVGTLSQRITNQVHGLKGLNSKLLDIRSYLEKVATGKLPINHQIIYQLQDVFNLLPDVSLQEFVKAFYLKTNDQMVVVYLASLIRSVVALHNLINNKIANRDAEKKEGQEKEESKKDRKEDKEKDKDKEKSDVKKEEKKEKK
Summary of the method: as §1

UCHL1 = UCHL1 (UniProt P09936)
Chain of UCHL1 (P09936 whole entry, looked up): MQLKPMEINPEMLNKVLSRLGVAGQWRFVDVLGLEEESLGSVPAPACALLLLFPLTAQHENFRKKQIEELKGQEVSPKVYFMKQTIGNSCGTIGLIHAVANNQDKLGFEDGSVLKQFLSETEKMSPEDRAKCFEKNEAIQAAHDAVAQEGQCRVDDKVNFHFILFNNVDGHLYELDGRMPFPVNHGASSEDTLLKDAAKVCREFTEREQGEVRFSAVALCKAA
Summary of the method: as §1

UCHL3 = molecular target: T4, UCHL3 (UniProt P15374)
T4 sequence (whole entry): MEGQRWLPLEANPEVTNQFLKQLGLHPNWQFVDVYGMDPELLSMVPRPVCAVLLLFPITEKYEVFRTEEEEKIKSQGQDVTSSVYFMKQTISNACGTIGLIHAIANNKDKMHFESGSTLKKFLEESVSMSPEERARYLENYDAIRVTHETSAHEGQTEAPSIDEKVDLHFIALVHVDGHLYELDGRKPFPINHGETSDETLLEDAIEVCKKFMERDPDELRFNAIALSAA
Summary of the method: as §1

UCHL5 = molecular target: T5, UCHL5 (UniProt Q9Y5K5)
T5 sequence (whole entry): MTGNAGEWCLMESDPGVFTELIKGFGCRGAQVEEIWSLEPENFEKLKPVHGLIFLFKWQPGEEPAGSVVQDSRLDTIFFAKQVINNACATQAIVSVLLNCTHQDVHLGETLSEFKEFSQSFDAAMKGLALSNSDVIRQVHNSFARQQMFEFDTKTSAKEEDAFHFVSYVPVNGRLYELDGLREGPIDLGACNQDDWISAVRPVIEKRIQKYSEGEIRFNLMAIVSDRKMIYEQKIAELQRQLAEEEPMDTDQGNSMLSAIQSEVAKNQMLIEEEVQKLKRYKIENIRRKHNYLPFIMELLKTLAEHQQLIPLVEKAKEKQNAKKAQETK
Summary of the method: as §1

USP10 = USP10 (UniProt Q14694)
Chain of USP10 (Q14694 whole entry): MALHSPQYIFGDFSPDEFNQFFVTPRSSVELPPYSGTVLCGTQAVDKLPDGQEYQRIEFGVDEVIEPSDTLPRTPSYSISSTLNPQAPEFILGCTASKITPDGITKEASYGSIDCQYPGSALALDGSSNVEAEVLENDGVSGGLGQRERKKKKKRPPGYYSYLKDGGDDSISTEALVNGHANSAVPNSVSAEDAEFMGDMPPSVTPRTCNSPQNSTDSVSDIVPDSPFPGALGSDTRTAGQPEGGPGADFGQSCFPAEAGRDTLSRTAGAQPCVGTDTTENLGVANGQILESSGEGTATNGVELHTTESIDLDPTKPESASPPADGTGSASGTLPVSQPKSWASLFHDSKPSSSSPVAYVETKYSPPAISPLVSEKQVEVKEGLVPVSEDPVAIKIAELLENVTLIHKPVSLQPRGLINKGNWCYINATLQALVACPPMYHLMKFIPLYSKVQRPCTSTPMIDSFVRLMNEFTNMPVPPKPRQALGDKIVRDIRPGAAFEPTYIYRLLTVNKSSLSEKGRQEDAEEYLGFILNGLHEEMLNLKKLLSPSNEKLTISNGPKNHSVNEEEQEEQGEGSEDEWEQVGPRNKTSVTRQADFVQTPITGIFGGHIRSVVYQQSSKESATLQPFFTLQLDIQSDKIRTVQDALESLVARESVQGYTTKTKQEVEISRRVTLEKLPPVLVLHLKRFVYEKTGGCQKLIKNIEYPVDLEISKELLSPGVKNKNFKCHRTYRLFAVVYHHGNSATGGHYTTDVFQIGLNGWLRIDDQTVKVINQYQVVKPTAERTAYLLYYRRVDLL
Summary of the method: as §1

USP15 = molecular target: T6, USP15 (UniProt Q9Y4E8)
T6 sequence (whole entry): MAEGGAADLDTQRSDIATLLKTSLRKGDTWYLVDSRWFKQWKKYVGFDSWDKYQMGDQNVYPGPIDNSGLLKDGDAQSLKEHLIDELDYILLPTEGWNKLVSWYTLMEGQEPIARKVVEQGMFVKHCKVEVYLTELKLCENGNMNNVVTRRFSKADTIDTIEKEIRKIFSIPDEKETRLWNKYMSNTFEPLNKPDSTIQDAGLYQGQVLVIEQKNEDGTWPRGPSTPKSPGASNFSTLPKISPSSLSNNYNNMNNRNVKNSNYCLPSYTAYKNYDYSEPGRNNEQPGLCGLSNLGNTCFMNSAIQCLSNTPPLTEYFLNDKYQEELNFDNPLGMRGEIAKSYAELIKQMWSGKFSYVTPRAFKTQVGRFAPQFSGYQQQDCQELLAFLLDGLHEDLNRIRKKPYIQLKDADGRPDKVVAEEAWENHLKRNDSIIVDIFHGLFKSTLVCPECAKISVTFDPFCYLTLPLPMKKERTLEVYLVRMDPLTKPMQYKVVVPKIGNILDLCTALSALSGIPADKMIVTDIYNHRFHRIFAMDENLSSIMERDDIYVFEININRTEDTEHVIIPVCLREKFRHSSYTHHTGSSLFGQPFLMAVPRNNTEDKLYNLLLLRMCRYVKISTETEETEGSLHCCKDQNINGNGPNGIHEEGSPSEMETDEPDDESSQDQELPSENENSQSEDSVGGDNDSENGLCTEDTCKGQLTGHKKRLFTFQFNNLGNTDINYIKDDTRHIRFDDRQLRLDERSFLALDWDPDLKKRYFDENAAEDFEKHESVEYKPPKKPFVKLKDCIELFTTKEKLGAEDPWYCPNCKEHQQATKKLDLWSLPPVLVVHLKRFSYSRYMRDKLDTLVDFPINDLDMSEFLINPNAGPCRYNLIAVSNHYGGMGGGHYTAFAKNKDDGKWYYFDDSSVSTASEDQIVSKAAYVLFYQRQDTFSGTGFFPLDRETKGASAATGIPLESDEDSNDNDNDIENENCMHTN
Summary of the method: as §1

USP16 = USP16 (UniProt Q9Y5T5)
Chain of USP16 (Q9Y5T5 whole entry, looked up): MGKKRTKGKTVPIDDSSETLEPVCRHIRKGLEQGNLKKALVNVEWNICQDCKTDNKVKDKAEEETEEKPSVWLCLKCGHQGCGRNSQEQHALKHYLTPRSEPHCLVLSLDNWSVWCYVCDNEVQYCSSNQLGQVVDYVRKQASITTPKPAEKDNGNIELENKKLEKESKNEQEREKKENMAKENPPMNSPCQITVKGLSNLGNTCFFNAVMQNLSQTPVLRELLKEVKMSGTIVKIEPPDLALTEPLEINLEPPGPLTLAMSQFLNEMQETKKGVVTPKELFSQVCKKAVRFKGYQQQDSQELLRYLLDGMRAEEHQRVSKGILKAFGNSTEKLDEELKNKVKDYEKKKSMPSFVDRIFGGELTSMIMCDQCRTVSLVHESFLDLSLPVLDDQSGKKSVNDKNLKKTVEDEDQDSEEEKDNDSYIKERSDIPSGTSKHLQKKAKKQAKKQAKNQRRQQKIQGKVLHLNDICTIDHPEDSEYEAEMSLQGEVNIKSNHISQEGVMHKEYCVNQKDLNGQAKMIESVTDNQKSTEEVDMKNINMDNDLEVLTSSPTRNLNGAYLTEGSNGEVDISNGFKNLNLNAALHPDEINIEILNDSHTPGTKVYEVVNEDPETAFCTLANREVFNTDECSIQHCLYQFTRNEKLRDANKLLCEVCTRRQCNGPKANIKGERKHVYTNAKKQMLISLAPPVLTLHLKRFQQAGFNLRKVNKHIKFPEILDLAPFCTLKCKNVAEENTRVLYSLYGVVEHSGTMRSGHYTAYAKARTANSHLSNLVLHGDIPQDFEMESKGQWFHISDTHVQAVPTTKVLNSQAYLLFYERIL
Summary of the method: as §1

CC(NC(=O)CCl)c1cc2n(n1)CCCC2.Cl (stereo not given)
log2 ratio of Biotin-Ahx-Ub-VS probe labelling (OTUD6B): -0.253 | log2 ratio of Biotin-Ahx-Ub-VS probe labelling (OTUD7B): -1.77 (active) | log2 ratio of Biotin-Ahx-Ub-VS probe labelling (PRPF8): 0.0583 | log2 ratio of Biotin-Ahx-Ub-VS probe labelling (PSMD7): 0.0299 | log2 ratio of Biotin-Ahx-Ub-VS probe labelling (UCHL1): -2.03 (active) | log2 ratio of Biotin-Ahx-Ub-VS probe labelling (UCHL3): 0.315 | log2 ratio of Biotin-Ahx-Ub-VS probe labelling (UCHL5): -0.121 | log2 ratio of Biotin-Ahx-Ub-VS probe labelling (USP10): -0.153 | log2 ratio of Biotin-Ahx-Ub-VS probe labelling (USP15): 0.0201 | log2 ratio of Biotin-Ahx-Ub-VS probe labelling (USP16): -0.211
